# GDH-TPI counter-1 = counter-screen for M. tuberculosis FBA inhibitors: GDH-TPI coupled enzymes; GDH-TPI coupled enzyme counterscreen, NADH absorbance; inhibition, % at 4.8 µM; hit rate 1.2% among 360,000; AID 588335; in the data active means inhibition above about 30%;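 further: 0% = DMSO wells and 100% = wells lacking the enzyme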
# Mtb betalactam = beta-lactam sensitization of Mtb H37Rv | inhibition, % at 25 µM | M. tuberculosis H37Rv growth with meropenem, percent inhibition | hit rate 0.27% among 330,000; call rule not given here;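 further: growth measured after seven days incubation then overnight dye step; 0% = bacteria only wells and 100% = bacteria with antibiotic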
# FadD28 FP inh = inhibitors of Mycobacterium tuberculosis FadD28 bisubstrate binding | hit rate 0.22% among 360,000 | FadD28 bisubstrate probe binding, fluorescence polarization | AID 588549 | inhibition, % at 12.5 µM; in the data active means inhibition above about 8.5%, passing the limit was not always enough
# Rv3671c inh = Rv3671c (M. tuberculosis) protease inhibition. P9WHR9. inhibition, % at 5.96 µM. hit rate 0.048% among 320,000. AID 2606; in the data active means inhibition above about 38%;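 further: extracellular domain of Rv3671c used as enzyme; 0% = enzyme with DMSO and 100% = no enzyme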
# Target sequence (P9WHR9 whole entry, looked up, the tested form may be a part): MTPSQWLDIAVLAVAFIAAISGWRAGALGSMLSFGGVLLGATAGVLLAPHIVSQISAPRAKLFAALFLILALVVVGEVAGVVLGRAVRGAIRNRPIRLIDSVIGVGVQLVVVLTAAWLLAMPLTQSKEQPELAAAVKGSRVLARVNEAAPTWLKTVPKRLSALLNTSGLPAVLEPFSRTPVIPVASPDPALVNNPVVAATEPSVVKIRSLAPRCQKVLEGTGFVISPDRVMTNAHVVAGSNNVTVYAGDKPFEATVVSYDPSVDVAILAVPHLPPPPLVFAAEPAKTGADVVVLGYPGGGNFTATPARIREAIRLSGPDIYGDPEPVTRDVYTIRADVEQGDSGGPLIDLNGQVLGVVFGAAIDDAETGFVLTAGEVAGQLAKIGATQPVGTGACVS
# UGM FP inh = inhibitors of M. tuberculosis UDP-galactopyranose mutase; purified UGM, fluorescence polarization probe displacement; inhibition, % at 10 µM; hit rate 0.06% among 320,000; in the data active means inhibition above about 10%, passing the limit was not always enough
# Mtb FBA inh = inhibits M. tuberculosis FBA enzyme; purified M. tuberculosis FBA, fluorescence read-out; P9WQA3; hit rate 2.3% among 360,000; inhibition, % at 1 µM;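 further: 0% = vehicle and 100% = reference inhibitor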
# Mtb FBA confirm = confirmation of M. tuberculosis fructose-bisphosphate aldolase inhibitors | shares compounds with Mtb FBA inh | purified M. tuberculosis FBA, fluorescence read-out | inhibition, % at 1 µM | hit rate 78% among 5,600 | AID 651616;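 further: 0% = vehicle wells and 100% = reference inhibitor wells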
# GDH-TPI counter-2 = inhibits GDH-TPI coupling enzymes, flagging Mtb FBA hits. shares compounds with Mtb FBA inh. GDH-TPI coupled enzyme counterscreen, fluorescence. inhibition, % at 1 µM. hit rate 81% among 5,600. AID 652141; in the data active means inhibition above about 10%
# * = called active by the depositor; ? = inconclusive; . = no result given; + = active, no number. The list is not random: actives were taken first. Their share in the collection is about 3.7%. Unless noted, no stated cut-off is given here; in the data, active means inhibition above about 27%; inactive means the rest.
SMILES,GDH-TPI counter-1,Mtb betalactam,FadD28 FP inh,Rv3671c inh,UGM FP inh,Mtb FBA inh,Mtb FBA confirm,GDH-TPI counter-2
Cc1ccc(-n2c(N)c(C#N)c(-c3ccc(Cl)cc3)c(C#N)c2=O)cc1,14.6,-4.7,-2.1,-4.8,1.0,4.4,.,.
CSc1ccc(/C=C/C(=O)OCC(=O)N2CCCCCC2)cc1,43.0*,0.3,-1.3,0.8,5.3,81.1*,+,+
COc1ccc(Cn2c3ccc(OC)cc3c3nc4ccccc4nc32)cc1,7.8,10.0,-1.3,6.5,2.4,-2.9,.,.
N#CCc1ccc(Oc2ncc(C(F)(F)F)cc2Cl)cc1,-0.3,5.2,0.0,-4.1,1.2,43.7*,122.6*,101.7*
Cc1ccccc1CC1(C)C(=O)Nc2ccc(S(=O)(=O)NC3CCCCC3)cc21 (stereo unspecified),11.1,.,-1.5,.,.,1.3,.,.
Cc1cc(=O)oc2cc(OCC(=O)Nc3ccc(S(=O)(=O)N(C)C)cc3)ccc12,4.9,-3.2,1.7,-15.8,0.2,29.2*,101.4*,63.6*
Oc1ccc(-c2nc3ccccc3s2)c(O)c1,25.2,89.6,-2.0,-14.8,0.6,37.0*,106.1*,84.3*
COc1ccc2c(c1)c1c(c(=O)n(-c3ccc(C)cc3)c(=O)n1CC(=O)NCC1CCCO1)n2C (stereo unspecified),-14.6,.,-3.8,.,.,28.8*,38.2*,26.6*
c1cc2c3c(cccc3c1)-c1cnccc1-2,1.4,.,-3.0,.,.,11.9,.,.
O=C(N=c1ccn(-c2nc3ccccc3nc2NS(=O)(=O)c2ccccc2)cc1)c1ccccc1Cl,24.1,-3.0,-1.0,-0.9,1.8,1.3,.,.
FC(F)(F)c1cccc(NC(=S)Nc2cccc(NC(=S)Nc3cccc(C(F)(F)F)c3)n2)c1,0.5,88.8,-3.7,-38.3,1.7,-15.1,.,.
Cc1ccc(CC(=O)Nc2cccc(C(=O)Nc3c(C)n(C)n(-c4ccccc4)c3=O)c2)cc1C,-0.9,.,-1.8,.,.,-0.1,.,.
Fc1ccc(C2C3=C(Nc4ncnn42)c2ccccc2OC3c2ccncc2)cc1 (stereo unspecified),0.9,-5.2,-1.8,-10.7,-0.7,37.3*,101.8*,64.4*
CCOC(=O)Nc1nnc(-c2ccc(OC)cc2)s1,7.8,4.3,-2.2,-0.2,-1.3,51.9*,158.4*,121.0*
CC(C)CCNc1c(-c2cccs2)nc2ccccn12,8.9,-3.4,-0.6,12.7,1.7,46.4*,37.5*,20.7*
COc1ccc(Cn2c(=N)c(C(=O)NC3CCCCC3)cc3c(=O)n4ccccc4nc32)cc1,6.1,69.5,-2.3,1.9,5.6,0.9,.,.
Cn1cc(-c2ccc(C(=O)NCc3cccc(Cl)c3)c3occc23)cn1,0.9,.,-10.2,.,.,41.6*,2.5,-2.6
CCOC(=O)Cc1cc(=O)n2[nH]c(-c3ccccc3)c(-c3ccccc3)c2n1,3.8,-1.9,-2.1,1.6,-2.6,42.8*,80.5*,67.0*
O=C1CCCC2=C1C(c1ccco1)Nc1ccc3ccccc3c12 (stereo unspecified),22.5,5.4,2.4,7.4,-0.6,95.1*,109.9*,76.5*
COc1ccc(/C=N/Nc2cc(C)nc(-n3nc(C)cc3C)n2)cc1,16.6,95.9,-4.3,4.7,-2.7,4.0,.,.
Cc1cc(C)n(CCC(=O)N/N=C/c2ccccc2O)n1,18.5,3.6,-0.2,3.0,-0.1,4.0,.,.
COc1cc(C(=O)Oc2ccccc2OC(=O)c2cc(OC)c(OC)c(OC)c2)cc(OC)c1OC,3.2,.,-0.4,.,.,1.4,.,.
CCc1ccc(C#CC2=CC(=O)CC(C)(C)C2)cc1,9.0,.,-2.3,.,.,-1.9,.,.
COc1ccc(CCn2c(=N)c(C(=O)NC3CCCC3)cc3c(=O)n4ccccc4nc32)cc1,-2.3,9.5,-5.8,7.3,-0.6,-4.9,.,.
CC1(C)CC(N2CCCC2)=CC(=[N+]2CCCCCC2)C1,30.3,-3.5,-2.2,-10.8,0.0,0.3,.,.
SMILES,GDH-TPI counter-1,Mtb betalactam,FadD28 FP inh,Rv3671c inh,UGM FP inh,Mtb FBA inh,Mtb FBA confirm,GDH-TPI counter-2
CCCNC(=O)C1(C)CCN(C(=O)COc2ccc(Cl)cc2Cl)C1 (stereo unspecified),1.3,.,0.0,.,.,0.3,.,.
Cc1ccc2nc(-c3ccc(C#N)cc3)c(Cc3ccccc3C(F)(F)F)n2c1,.,.,-4.2,.,.,78.5*,29.4*,26.7*
C[C@@H](C(=O)NCCc1ccccc1)N1C(=O)N2CCc3c([nH]c4ccccc34)[C@@]2(C)C1=O,1.0,-2.4,-0.5,-1.5,5.6,0.5,.,.
COc1cccc(-c2nc3ccc(C(=O)NC(C)Cc4cccnc4)cc3o2)c1 (stereo unspecified),5.4,21.9,?,-5.4,0.1,43.2*,64.5*,31.7*
CSc1ccc(/C=C/C(=O)OCC(=O)NCC2CCCO2)cc1 (stereo unspecified),30.0,2.9,-2.9,-3.0,.,45.2*,52.7*,49.3*
Cc1ccc2nc3c(cc(C(=O)NCCN4CCOCC4)c(=N)n3CCCN3CCOCC3)c(=O)n2c1,5.4,-4.6,-1.6,-10.6,0.4,78.3*,61.3*,42.3*
CCOC(=O)c1ccc(NC(=O)C2CC(O)CN2S(=O)(=O)c2ccc(C)cc2)cc1 (stereo unspecified),9.2,-4.9,-0.7,-2.1,4.1,0.5,.,.
COc1cc2cc(CN(CCCO)S(=O)(=O)c3ccccc3Cl)c(=O)[nH]c2cc1OC,-2.6,0.3,-1.5,0.6,2.6,18.6,.,.
COc1ccc(-c2nnc(-c3cccnc3)o2)cc1,-2.8,-5.2,-1.6,5.5,-2.4,82.9*,154.2*,126.3*
CCOc1ccc2nc(NCCNC(=O)C(C)C)c(C)cc2c1,22.4,-1.9,0.3,-1.1,1.4,35.3*,85.8*,65.9*
COCCN(C(=O)COC(=O)C1CCC(C(C)(C)C)CC1)c1c(N)n(Cc2ccccc2)c(=O)[nH]c1=O (stereo unspecified),1.4,-11.4,-1.2,-3.0,-1.3,3.0,.,.
COc1ccc(NC(=O)Nc2ccc3nc([C@@H]4O[C@H](CO)[C@@H](O)[C@H](O)[C@H]4O)[nH]c3c2)cc1OC1CCCC1,7.2,.,-2.5,.,.,1.4,.,.
CCN1CCc2c(sc3c2c(NCc2ccco2)nc2nnnn23)C1,7.5,4.0,-3.1,4.5,5.3,64.2*,8.7,-2.2
COC(CNC(=O)c1cccc(-n2c(=S)[nH]c3cc(Cl)ccc3c2=O)c1)OC,2.5,-4.8,0.1,-0.4,-0.2,68.0*,+,159.1*
CCOC(=O)N1CCN(C(=O)CCSc2ccc(C)cc2)CC1,8.3,-4.2,-1.4,5.6,0.2,-6.3,.,.
O=C(Nc1ccc2oc(-c3cccnc3)nc2c1)c1cc2ccccc2o1,14.9,-7.8,-1.2,-6.4,0.3,2.0,.,.
O=c1[nH]c(=O)n(C2OC(CO)C(O)C2O)c2c1CCCC2 (stereo unspecified),.,.,-2.8,.,.,-0.7,.,.
Cc1cccc(Cn2c(-c3ccc[nH]c3=O)nc3ccccc32)c1,12.4,-5.2,-0.6,0.6,-0.2,100.9*,+,+
CCOC(=O)C1CCN(CC(O)COc2ccc(S(=O)(=O)N3CCCC3)cc2[N+](=O)[O-])CC1 (stereo unspecified),1.4,.,-2.1,.,.,3.7,.,.

# Screens as filed in PubChem BioAssay.
